The list is not random: actives were taken first. Their share in the collection is about 2.5%.
CCT modulator: modulators of cytosolic chaperonin (CCT/TRiC) activity | purified chaperonin ATPase assay, HTRF ADP detection, 30 min | activity change, % (no concentration beside the values), hits read low | 0.3% of 360,000 active | AID 651819; in the data active means activity change below about -30%; further: on the % scale 0 is the no-effect control and ±100 the full control effect
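First, chaperonin was dispensed at 40 nM or 20 nM final depending on batch activity. Next, compounds were pinned at 76 uM and ATP added at 10 uM. After 30 min at 37 °C, ADP detection reagents ran 30 min at ambient temperature.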
Mito fusion act: mitochondrial division inhibition or fusion activation; S. cerevisiae fusion-defective mutant growth rescue, CellTiterGlo 48 h; Potency, µM (titrated, usually from 46.1 µM), for inactives: at the top dose growth rescue (activation), hits mostly activators; 0.23% of 320,000 active; further: potency means the concentration at half of the fitted maximal effect; % of control where 0% means no effect; nearly all actives have a fitted effect of over 45% in size
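Compounds are tested for their ability to restore growth of mitochondrial fusion-defective yeast strains at non-permissive 37C in YPEG medium over 48 hours. Viability is quantified by luciferase luminescence.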
Akt phos inh: inhibitors of Akt phosphorylation | Neuro2A IGF-stimulated pAkt S473 HTRF, 20 min; active compounds read low | activity change, % for hits at 50 µM | 0.32% of 360,000 active | AID 651550; in the data active means activity change below about -80%; inconclusive means mostly about -51% to -80%; further: on the % scale 0 is the no-effect control and ±100 the full control effect
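Neuro2A cells in DMEM with 0.5% FBS, overnight at 37 deg C, given compound at single 50 µM final, then IGF (6 nM final) for 20 min at 37 deg C. Lysed; phospho-Akt Ser473 by HTRF after 24 h, 665/615 ratio.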
Anesthetic bind: binds horse apoferritin like a general anesthetic | P02791 | apoferritin/1-aminoanthracene competitive binding, fluorescence | Potency, µM (titrated, usually from 77.5 µM), for the others: top-dose activity change, negative = displacement, usual class: inhibitors | 0.074% of 350,000 active; further: potency means the concentration at half of the fitted maximal effect; on the % scale 0 is the no-effect control and ±100 the full control effect; nearly all actives have a fitted effect of over 20% in size
Target sequence (P02791 2-175 limits assumed): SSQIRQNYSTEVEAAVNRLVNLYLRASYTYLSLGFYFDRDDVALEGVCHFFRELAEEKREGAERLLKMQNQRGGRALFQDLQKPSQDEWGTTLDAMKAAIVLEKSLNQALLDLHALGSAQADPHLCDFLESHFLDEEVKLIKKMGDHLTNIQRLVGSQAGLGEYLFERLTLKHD
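Read-out: endpoint 1-AMA fluorescence, excitation 380 nm and emission 535 nm, after compounds sit 10 min at room temperature with 10 uM horse-spleen apoferritin in 50% saturated 1-AMA/PBS. Values come from four-parameter Hill fits.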
aSyn yeast inh: alpha-synuclein toxicity inhibition in yeast; 0.14% of 370,000 active; AID 652106; Potency, µM (top dose mostly 46.1 µM), for the others: top-dose growth rescue (activation), actives largely listed as activators; Yeast expressing alpha-synuclein, growth rescue, BacTiter-Glo, 24 h; further: potency means the concentration at half of the fitted maximal effect; % of control where 0% means no effect; nearly all actives have a fitted effect of over 65% in size
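Galactose-induced alpha-syn yeast (OD600=0.02, raffinose-pregrown) + pinned cpd, 24 hr, 30 deg C; growth by BacTiter-Glo luminescence. Growth restoration scores as activation.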
TDP43 rescue: inhibitors of TDP-43 toxicity in yeast. 1.8% of 410,000 active. AID 652104. Potency, µM (highest dose often 46.1 µM), inactives show at the highest dose growth rescue (activation), most hits filed as activators. TDP-43 expressing yeast growth rescue, BacTiter-Glo, 24 h; further: potency means the concentration at half of the fitted maximal effect; % of control where 0% means no effect; nearly all actives have a fitted effect of over 50% in size
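Galactose-induced TDP-43 yeast, OD600=0.02, compound pinned; 24 hr, 30 deg C; BacTiter-Glo luminescence for growth. Inhibitors of TDP-43 toxicity read as activators.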
* marks the source's active call; other numbers are inactive results; i = inactive; ? = inconclusive; · = no result given; ! = a repeat was not active; [ ] = another dose, or the depositor's remark. Unless noted, the call rests on the fitted dose curve; in most records, active means well fitted curve in the direction sought with a large enough effect; inconclusive means small, poorly fitted or top-dose-only effect, or another doubt; inactive means no such curve, though single readings can be large; an effect the other way counts as inactive or inconclusive.

SMILES | CCT modulator | Mito fusion act | Akt phos inh | Anesthetic bind | aSyn yeast inh | TDP43 rescue
COc1ccc(Br)cc1CNC(=O)CCC(=O)N1CCSc2ccccc21 | -1.0 | 2.7% | i | -17.4% | -1.1% | 22.4µM*!
O=C(C[n+]1cccc(Cl)c1)c1ccc(F)cc1 | · | · | · | · | 8.1% | ·
Cc1ccc(NC(=O)c2ccc(-n3cccn3)c([N+](=O)[O-])c2)cc1C | -3.2 | 5.3% | -110.1%* | ? | -1.2% | -5.7%
O=C1C=C(c2cccc(CO)c2)C[C@@H](c2ccc(Cl)cc2)C1 | -1.7 | ? | i | · | 10.9% | 17.8µM*
CN1CCC2(CC1)N=C(c1ccc(F)cc1)C(=S)N2C(=O)c1ccc(C(C)(C)C)cc1 | 1.6 | 1.5% | i | -7.3% | 13.9% | 20µM*
Cc1cc(Cl)ccc1OCC(=O)NC(=S)Nc1ccccc1N1CCOCC1 | -0.1 | -1.5% | i | -6.4% | 2.7% | -25.7%
CC12CCC(C(=O)Nc3ccc(Cl)cc3)([C@H](Br)C1=O)C2(C)C (some centres undefined) | 1.4 | 23.5% | i | 4.8% | 21.1% | ?
N#Cc1cc(-c2ccccc2)nnc1Sc1ccc(Cl)cc1 | -0.9 | 0.3% | i | -10.5% | 1.0% | ?
COc1cc([N+](=O)[O-])cc(/C=N/NC(=O)C(C)Nc2ccccc2C)c1O (centres undefined) | 0.3 | 1.1% | i | -8.6% | 2.0% | 20µM*
COc1ccc(C(=O)OCC(=O)NC(=O)NC2CCCC2)c(O)c1 | 3.1 | -1.1% | i | ? | -0.4% | 7.1%
Cc1ccc(S(=O)(=O)n2nc(-c3ccco3)nc2NCc2ccc(N(C)C)cc2)cc1 | · | · | · | 1.0% | · | -17.7%
CC(Nc1oc(-c2ccc(COc3ccccc3)o2)nc1C#N)c1ccccc1 (centres undefined) | · | · | · | 51.2% | · | 7.4%
CCOc1ccc(-c2nc3n(c(=O)c2C#N)CCCS3)cc1 | -2.6 | 1.1% | i | -13.9% | 1.7% | 26.6%
O=C(c1ccccc1)c1ccc2cc(O)ccc2c1 | 0.4 | -18.3% | i | ? | -30.5% | 11.2µM*
CC(=O)NC(C)(c1ccccc1)c1nc(-c2csc3ccccc23)cs1 (centres undefined) | 1.5 | · | i | · | 7.5% | 35.5µM*
Cc1ccc(SCCCn2cncn2)cc1 | 1.0 | -1.1% | -111.2%* | 3.7% | -10.3% | -2.0%
O=C(CSc1nc2ccccc2c(=O)[nH]1)N1CCN(S(=O)(=O)c2ccccc2)CC1 | -1.2 | -0.7% | -84.2%* | -17.6% | -0.3% | -17.2%
COc1ccc(OC)c(C2=CC(=O)C[C@H](c3ccc(F)cc3)C2)c1 | -0.6 | · | i | · | 14.8% | ?
CC1(C(=O)NCC2CCCCC2)CCN1C(=O)Cc1ccc(-c2ccccc2)cc1 (centres undefined) | 0.2 | · | i | · | 20.5% | 20µM*
CCOC(=O)c1c(-c2ccc(OC)cc2)csc1/N=C/C1=C(O)CCCC1=O | -3.2 | ? | i | ? | 10.8% | 8.91µM*
O=C(c1cccs1)N1CCc2c([nH]c3ccccc23)C1c1ccccn1 (centres undefined) | -0.4 | 3.2% | i | -5.7% | 14.4% | ?
CCOC(=O)c1ccc(-c2ccc(C=O)o2)cc1 | -4.4 | 4.1% | i | -4.5% | -35.6% | 11.2µM*
Cc1cccc(OCC(=O)NCc2ccc3c(c2)CCN3C(=O)c2ccccc2)c1 | · | · | · | -8.0% | · | 25.1µM*
COc1ccc(C(=O)C[n+]2ccc(Cl)c3ccc(Cl)cc32)cc1 | · | · | · | · | 4.2% | ·
Cc1cc(Br)ccc1NC(=O)c1ccccc1-c1ccccc1 | -0.7 | 14.1µM* | i | 0.5% | 1.5% | ?
SMILES | CCT modulator | Mito fusion act | Akt phos inh | Anesthetic bind | aSyn yeast inh | TDP43 rescue
O=C(c1ccc(O)cc1)c1ccc(Cl)cc1 | -1.2 | 6.3% | i | ? | 10.3% | 11.2µM*
O=C(Nc1cc(C(F)(F)F)ccc1-n1cncn1)c1ccc([N+](=O)[O-])o1 | -1.5 | 24.9% | i | · | -7.7% | 14.1µM*
Oc1c(N=Nc2ccc(F)cc2)ccc2ccccc12 | -2.0 | -3.7% | i | -11.8% | -13.5% | -19.7%
COc1ccc(C(=O)Nc2ccc(S(=O)(=O)Nc3onc(C)c3C)cc2)c(OC)c1 | -35.2* | 0.3% | i | -3.3% | 1.8% | 17.3%
Clc1ccccc1-c1nn2c(-c3ccccn3)nnc2s1 | -3.0 | -1.7% | i | -14.2% | -11.9% | 12.6µM*
CCOC(=O)c1noc2ncn(CC(=O)Nc3cccc(C(F)(F)F)c3)c(=O)c12 | · | · | · | 1.7% | 0.0% | 18.1%
CCOC(=O)CSc1nc2cc3c(cc2cc1C#N)OCCO3 | -39.1* | 8.2% | i | -11.0% | -4.7% | -10.3%[9.22 µM]
CN1CC2(Cc3cc([N+](=O)[O-])ccc31)C(=O)OC(C)(C)OC2=O | · | · | · | · | -0.3% | ·
O=C(COc1ccccc1)NC1CCCCC1 | -0.1 | 13.0% | i | -0.1% | -0.3% | 3.1%
O=[N+]([O-])c1ccc(NN=Cc2ccccc2O)nc1 | 0.2 | · | i | · | 24.6% | 22.4µM*
FC(F)(F)c1nnc2c(Sc3ccccn3)nc3ccccc3n12 | -2.4 | -3.3% | i | -6.4% | -1.8% | 15.8µM*
CCOC(=O)c1cccc(NC(=O)c2oc3c(c2C)-c2nn(CC)cc2CC3)c1 | · | · | · | -5.8% | · | -2.4%
Nc1c(Cl)cnc(C(Cl)(Cl)Cl)c1Cl | 1.8 | 14.0% | i | ? | -0.1% | 12.6µM*
CCCCNc1nc(N)nc(-c2cc(Cl)ccc2O)n1 | 0.4 | -3.6% | i | -9.5% | -23.0% | ?
Cc1ccc(-c2cc(C(=O)N3CCN(c4ccccc4)CC3)c3ccccc3n2)cc1C | · | · | · | -6.7% | · | 0.0%
CCOC(=O)Cn1cc(C(=O)c2ccco2)c2ccccc21 | -1.6 | 0.4% | i | -15.9% | -3.2% | 17.8µM*
CC1=C(C(=O)Nc2ccc(Cl)cc2)C(C(C)C)n2nc(SCc3ccc(Cl)cc3)nc2N1 (centres undefined) | · | · | · | 3.6% | · | 10.8%
CCCC[C@@H]1Cc2[nH][nH]c(=O)c2[C@H](c2ccc(C(C)C)cc2)O1 | 0.0 | · | i | · | -19.6% | 20µM*
COc1ccc(-c2nc(N)ncc2Oc2ccccc2Br)c(O)c1 | 3.8 | 7.3% | i | 77.8% | 7.1% | 0.0%
COc1nc(C)ccc1-c1noc(-c2ccccn2)n1 | 0.9 | -1.5% | · | -4.1% | -5.0% | -17.0%
Cc1cccc(C)c1OCC(=O)NCC1COc2ccccc2O1 (centres undefined) | 1.9 | -5.0% | i | · | 1.7% | 15.8µM*
CN(N)c1nc(-c2ccccc2)cc(-c2ccccc2)n1 | -4.5 | -8.2% | i | -19.3% | -4.4% | 11.2µM*

Screens from PubChem.
